High-throughput results from PubChem BioAssay.
PI5P4Ka inh: qHTS for Inhibitors of phosphatidylinositol 5-phosphate 4-kinase (PI5P4K); max response, %; hit rate 1.2% among 330,000; PI5P4Kalpha enzyme, ADP-Glo luminescence, 60 min; stronger effect = lower value; AID 652105, 2013; Phosphatidylinositol 5-phosphate 4-kinase type-2 alpha (Homo sapiens), P48426; active = max response of -50% or lower; inconclusive = between -30% and -50%; inactive = -30% or higher; note: value at the top dose of about 77 µM
Target sequence (P48426 whole entry, looked up): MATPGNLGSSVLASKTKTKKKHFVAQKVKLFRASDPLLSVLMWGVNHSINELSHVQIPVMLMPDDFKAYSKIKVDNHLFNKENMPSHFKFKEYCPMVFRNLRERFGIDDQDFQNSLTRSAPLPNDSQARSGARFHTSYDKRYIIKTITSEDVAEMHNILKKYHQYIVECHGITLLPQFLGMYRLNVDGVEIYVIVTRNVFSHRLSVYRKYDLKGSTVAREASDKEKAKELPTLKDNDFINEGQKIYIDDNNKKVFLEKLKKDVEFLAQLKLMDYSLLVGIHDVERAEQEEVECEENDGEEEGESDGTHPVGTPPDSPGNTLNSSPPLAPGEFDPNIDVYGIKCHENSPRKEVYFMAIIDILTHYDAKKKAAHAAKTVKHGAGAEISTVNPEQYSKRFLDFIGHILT
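Reactions run in 0.038 M HEPES pH 7.4, 0.28 mM EGTA, 0.1% CHAPS and 5% DMSO, with PI5P4Kalpha, substrate, compound and 5 microM ATP final, one hour at room temperature. Readout is ADP-Glo luminescence.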
JMJD2A Tudor inh: qHTS Assay for Inhibitors of JMJD2A-Tudor Domain. Lysine-specific demethylase 4A (Homo sapiens), O75164. AlphaScreen JMJD2A-Tudor / H3K4me3 peptide binding. Potency, µM (titrated, usually from 114 µM), most hits filed as inhibitors. hit rate 4.4% among 390,000; note: nearly all actives have a fitted effect of over 50% in size
PLK1 PBD inh: qHTS for Inhibitors of PLK1-PDB (polo-like kinase 1 - polo-box domain): Primary Screen | Potency, µM, hits mostly inhibitors | Plk1 PBD binding of FITC phosphopeptide, fluorescence polarization | hit rate 2.8% among 360,000 | Serine/threonine-protein kinase PLK1 (Homo sapiens), P53350; note: series mostly up to about 57 µM; nearly all actives have a fitted effect of over 65% in size
HP1b binding inh: HTS for Inhibitors of HP1-beta Chromodomain Interactions with Methylated Histone Tails | Chromobox protein homolog 1 (Homo sapiens), P83916 | AID 540317, 2011 | hit rate 0.56% among 390,000 | Potency, µM (top dose mostly 114 µM), usual class: inhibitors | AlphaScreen HP1-beta / biotin-H3K9me3 peptide binding; note: nearly all actives have a fitted effect of over 70% in size
Target sequence (P83916 whole entry, looked up): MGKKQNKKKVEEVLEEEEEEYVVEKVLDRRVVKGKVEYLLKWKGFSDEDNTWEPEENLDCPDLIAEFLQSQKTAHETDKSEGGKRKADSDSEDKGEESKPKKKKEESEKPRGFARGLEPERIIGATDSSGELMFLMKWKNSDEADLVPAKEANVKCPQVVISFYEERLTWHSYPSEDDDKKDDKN
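AlphaScreen: HP1-beta (50 nM) preformed 30 min with biotin-H3(1-18)K9me3 peptide (50 nM) in PBS pH 7.4, 0.01% Tween-20. Compound added for 30 min at RT, then streptavidin donor/nickel chelate acceptor beads (10 ug/mL) for 30 min.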
G9a block: qHTS Assay for Inhibitors of Histone Lysine Methyltransferase G9a | Potency, µM (titrated, usually from 102 µM), hits mostly inhibitors | hit rate 8.8% among 350,000 | G9a H3K9 monomethylation, AlphaScreen, 2 h | AID 504332, 2011; note: nearly all actives have a fitted effect of over 75% in size
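AlphaScreen detection with an anti-monomethyl H3K9 antibody quantified product after a 2 h room-temperature reaction containing 500 nM biotinylated H3K9 peptide, 20 µM SAM and 20 nM enzyme, which had been preincubated 15 min with compound.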
BAZ2B inh: qHTS Assay for Inhibitors of BAZ2B. Bromodomain adjacent to zinc finger domain protein 2B (Homo sapiens), Q9UIF8. AlphaScreen BAZ2B-H3K14Ac peptide displacement. Potency, µM (titrated, usually from 114 µM), hits mostly inhibitors. AID 504333, 2011. hit rate 4.4% among 360,000; note: nearly all actives have a fitted effect of over 60% in size
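AlphaScreen displacement: compounds (up to 110uM) incubated 30 min at room temperature with a preformed 50 nM BAZ2B/50 nM biotinylated H3K14Ac peptide complex in PBS pH 7.4 with Tween-20. Donor and acceptor beads at 10 ug/mL final added, 20 min light-protected before reading.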
Numbers stand for hits; i = inactive; ? = inconclusive; nt = no result given; [ ] = remark or other dose. Rows were chosen to be rich in hits. Some 12% of all compounds tested hit in one or more screens of this group. Unless noted, calls come from the whole dose curve; as a rule, active = well fitted curve in the direction sought with a large enough effect; inconclusive = small, poorly fitted or top-dose-only effect, or another doubt; inactive = no such curve, though single readings can be large; an effect the other way counts as inactive or inconclusive.

SMILES	PI5P4Ka inh	JMJD2A Tudor inh	PLK1 PBD inh	HP1b binding inh	G9a block	BAZ2B inh
CN1CCc2c(sc(NC(=O)CS(=O)(=O)c3ccc(F)cc3)c2C(N)=O)C1	i	i	i	i	50µM	i
COc1ccc(Cl)cc1NC(=O)c1cc(S(=O)(=O)N2CCc3ccccc32)cn1C	nt	?	nt	i	?	?
O=C(Nc1ccc(-c2n[nH]c(=S)o2)cc1)c1ccccc1Br	-57	i	i	i	8.9µM	i
COc1ccc(CCn2c(=S)[nH]c3cc(C(=O)N4CCOCC4)ccc3c2=O)cc1OC	i	i	i	i	8.9µM	i
COc1ccc(-n2ncc(C(=O)Nc3ccc4c(c3)OCO4)c2C2CCN(C(=O)OC(C)(C)C)CC2)cc1	nt	?	nt	i	i	i
N#Cc1ccccc1NC(=S)NC(=O)C1CCC1	i	i	?	i	71µM	i
Cn1c(-c2csc(-c3cccc(C(F)(F)F)c3)n2)n[nH]c1=S	i	i	i	i	?	i
COc1ccc(CNC(=O)CCCn2c(=O)c3cccn3c3ccc(F)cc32)cc1OC	nt	i	nt	i	i	i
Cc1c(Cl)ccc2c1NC(=O)[C@]21N[C@@H](Cc2ccccc2)[C@H]2C(=O)N(c3ccc(F)cc3)C(=O)[C@H]21	i	i	i	i	1.6µM	?
COc1ccc(-n2cc(-c3ccccc3)c3c(N4CCCC(C)C4)ncnc32)cc1 (stereo not drawn)	nt	?	nt	i	i	?
COc1ccc(N(CC(=O)NC2CCCCC2)C(=O)CCCC(=O)Nc2ccccn2)cc1	i	i	i	i	i	i
O=C(Nc1nnc(SCc2cccnc2)s1)C1CC(=O)N(c2ccc(F)cc2)C1 (stereo not drawn)	?	i	i	i	39.8µM	i
COC(=O)C1=C(C)NC(=O)/C1=C\c1cc(C)n(-c2c(C)cccc2C)c1C	nt	31.6µM	i	?	10µM	31.6µM
Cc1ccc(-n2c(Cc3cccn3C)nnc2SCC(=O)NCc2ccc3c(c2)OCO3)cc1	nt	?	i	i	?	50µM
CN1CCN(C(=O)c2ccc3c(c2)N(Cc2ccc(Cl)cc2)C(=O)c2ccccc2S3=O)CC1 (stereo not drawn)	i	i	i	i	79µM	i
CCOc1ccc(-n2c(C)cc(/C=N/NC(=O)C(N)=O)c2C)cc1	i	i	i	i	?	?
O=C(NNc1ccc(Cl)cc1)c1cccs1	i	i	i	i	10µM	i
Cc1ccccc1N1CCN(CCC(=O)Nc2ccc(F)cc2)CC1	i	i	i	i	i[0.501 µM]	i
O=C(c1ccncc1)N1CCN(C2CCCCC2)CC1	i	1.12µM	i	?	15.8µM	50.1µM
COc1ccc(N2CCN(C(=O)COC(=O)CNC(=O)c3ccc(C)cc3)CC2)cc1	i	i	i	i	39.8µM	i
CN(C(=O)c1ccc(NC(=O)Cc2cccc(NC(=O)C3CCCN(C(=O)C4CCC4)C3)c2)cc1)C1CCCC1 (stereo not drawn)	i	i	i	i	i[0.501 µM]	i
CCOC(=O)c1ccc(N2C(=O)c3n[nH]c(-c4ccco4)c3C2c2ccccc2OC)cc1 (stereo not drawn)	nt	?	nt	i	13µM	nt
CC(=O)Nc1sc(N/N=C/c2ccccc2)nc1-c1ccc(C)cc1	i	?	i	?	16µM	?
O=S(=O)(c1ccc2c(c1)C(O)c1ccccc1CC2)C(F)(F)F (stereo not drawn)	nt	i	nt	i	i[2.33 µM]	i
O=S(=O)(Nc1nc2ccccc2nc1N1CCc2ccccc2C1)c1ccc(Br)cc1	i	i	?	i	8.9µM	i
SMILES	PI5P4Ka inh	JMJD2A Tudor inh	PLK1 PBD inh	HP1b binding inh	G9a block	BAZ2B inh
COc1ccc(Nc2nc(CN3CCOCC3)nc3sc4c(c23)CCC(C)C4)cc1OC (stereo not drawn)	nt	nt	nt	nt	i	i
COc1ccc(/C=N/n2cnn(Cc3ccccc3Cl)c2=S)cc1OC	i	i	24µM	?	40µM	i
Cc1nc(N2CCN(C)CC2)c2cc(-c3ccccc3)sc2n1	i	i	i	i	50µM	i
COc1ccc(-c2csc(N=C(N)N)n2)cc1	i	i	i	i	?	?
C=CCc1cc(Cl)ccc1OCCOCCNC(C)(C)C	i	14.1µM	i	i	25.1µM	50.1µM
O=C(Nc1nnc(S(=O)(=O)N2CCCc3ccccc32)s1)c1ccccc1Br	nt	i	nt	i	i	i
S=c1[nH]cc(Cc2ccccc2)s1	i	4µM	?	?	1.8µM	i
Cn1c(Cn2c3ccccc3c3ccccc32)n[nH]c1=S	i	i	i	i	7.9µM	i
COc1cc(/C=C2\SC(=Nc3ccc(O)cc3)NC2=O)cc(OC)c1O	?	i	i	i	i	i
Cc1ccc(C2NC(=O)CCC2[N+](=O)[O-])cc1 (stereo not drawn)	i	i[11.4 µM]	19µM	i	i	i
O=C(NNC(=S)Nc1ccccc1)c1cccs1	i	i	i	i	?	i
C=CCNC(=O)c1cc(Cl)ccn1	i	i	i	i	i	i
O=C(Oc1ccc(C(=S)N2CCOCC2)cc1)c1ccccc1F	i	i	21µM	i	25µM	i
Cc1cccc(NC(=S)NNC(=O)c2cccc([N+](=O)[O-])c2)c1	i	i	i	i	20µM	?
COc1cc(NC(=O)COC(=O)CO/N=C(\C)c2ccc3c(c2)OCO3)cc(OC)c1	i	i	i	i	i[12.7 µM]	i
CC(C)C[C@H]1COc2cc(N3CCC[C@@H]3CO)ccc2S(=O)(=O)N1	i	nt	i	nt	nt	nt
COC(=O)c1ccc(CSc2ccc3nnc(-c4ccc(F)cc4)n3n2)o1	i	i	i	i	i	nt
CSc1ccccc1NC(=O)c1cnccn1	nt	i	i	i	25.1µM	i
CCN(CC(=O)NCc1ccc(F)cc1)C(=O)/C=C/c1ccco1	i	i	i	i	?	i
